Data: PubChem BioAssay (EPA / NIEHS)
Several values for one entry are separate records, joined by “and”; a condition that tells them apart may be missing. Equal values may be shown once. Inconclusive results are not listed. More than one record can exist for a structure, and the calls need not agree. Activity calls are given as the source filed them. How the source made its calls, unless noted: active means hit-call score of the fitted dose curve at least 0.9, where 1 is the maximum; inactive means score below 0.9.

Experiments:
[1] = read-out: Vascular cell adhesion molecule 1 (VCAM1), VCAM1 (gene 7412); test: BSK_LPS_VCAM1: BioMAP Diversity Plus: LPS Assay for Vascular cell adhesion molecule 1 (VCAM1) Biomarker Activity (AID 2283086); conditions: primary human HUVEC with PBMC; actives raise or lower the signal
Procedure, shortened: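 HUVEC + PBMC co-culture, LPS system; compound 24 h; VCAM-1 by ELISA; bidirectional fit vs DMSO control; parallel SRB (0.1%, TCA-fixed, 560 nm) for cytotoxicity.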

[2] = read-out: CD40, CD40 (gene 958); test: BSK_SAg_CD40: BioMAP Diversity Plus: SAg Assay for CD40 Biomarker Activity (AID 2283088); conditions: primary human HUVEC with PBMC; actives raise or lower the signal
Procedure, shortened: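 Endpoint derived by fitting increases or decreases versus DMSO controls. CD40 is detected by fluorescence ELISA in a human vascular co-culture of endothelium and PBMC at 24 h.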

[3] = read-out: CD69, CD69 (gene 969); test: BSK_SAg_CD69: BioMAP Diversity Plus: SAg Assay for CD69 Biomarker Activity (AID 2283089); conditions: primary human HUVEC with PBMC; actives raise or lower the signal;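 on AC50: cell surface CD69 protein quantified by ELISA with fluorescence detection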
Procedure, shortened: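 Values derive from bidirectional fitting relative to DMSO vehicle. Cells: umbilical vein endothelium plus peripheral blood mononuclear cells, treated 24 h before fluorescent ELISA for CD69.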

[4] = read-out: Monocyte Chemoattractant Protein-1 (MCP1), CCL2 (gene 6347); test: BSK_SAg_MCP1: BioMAP Diversity Plus: SAg Assay for Monocyte Chemoattractant Protein-1 (MCP1) Biomarker Activity (AID 2283090); conditions: primary human HUVEC with PBMC; actives raise or lower the signal
Procedure, shortened: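 MCP-1 levels in the endothelial–PBMC SAg co-culture were quantified by ELISA at 24 h post-dosing; both increases and decreases versus DMSO scored. Cytotoxicity monitored by SRB total protein in parallel cultures.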

[5] = read-out: E-selectin (Homo sapiens) (UniProt P16581); test: BSK_SAg_Eselectin: BioMAP Diversity Plus: SAg Assay for Eselectin Biomarker Activity (AID 2283091); conditions: primary human HUVEC with PBMC; actives raise or lower the signal
Procedure, shortened: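 Endpoint values derive from bidirectional fitting relative to DMSO, using ELISA-measured E-selectin in a human vascular co-culture (umbilical vein endothelium plus PBMC) sampled 24 h after dosing.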

[6] = BSK_SAg_PBMCCytotoxicity: PBMC Cytotoxicity Assessment in the BioMAP Diversity Plus: SAg Assay (AID 2283093); conditions: primary human HUVEC with PBMC;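 further: PBMC viability measured as Alamar Blue reduction fluorescence at 546/580 nm; fitted both ways against DMSO so a hit may be loss or gain of signal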;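 on AC50: PBMC superantigen activated with SEB plus TSST-1 one hour after compound addition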
Procedure, shortened: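 Human umbilical vein endothelial cells co-cultured with PBMC; PBMC (75,000/well) pre-treated with compound 1 h, then activated with SEB and TSST-1 (20 ng/mL final each) for 90 h. Alamar Blue added 6 h, fluorescence 546/580 nm; bidirectional fit versus DMSO.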

[7] = read-out: Interleukin-8 (IL8), CXCL8 (gene 3576); test: BSK_SAg_IL8: BioMAP Diversity Plus: SAg Assay for Interleukin-8 (IL8) Biomarker Activity (AID 2283094); conditions: primary human HUVEC with PBMC; actives raise or lower the signal
Procedure, shortened: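 ELISA read-out of IL-8 in a primary human vascular co-culture (umbilical vein endothelium plus PBMC), taken 24 h after compound addition. Values derive from bidirectional fits against DMSO negative controls.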

[8] = BSK_SAg_Proliferation: Cell Proliferation Assessment in the BioMAP Diversity Plus: SAg Assay (AID 2283095); conditions: primary human HUVEC with PBMC;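 further: relative cell number as total protein by SRB absorbance in sub-confluent culture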
Procedure, shortened: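 Cells (endothelium plus PBMC, human primary) were dosed with chemical, cultured 96 h, fixed in 10% TCA and stained with 0.1% SRB. Absorbance at 560 nm gave relative protein, fitted bidirectionally relative to DMSO.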

[9] = BSK_SAg_SRB: Viability Assessment in the BioMAP Diversity Plus: SAg Assay (AID 2283096); conditions: primary human HUVEC with PBMC;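 further: cells read one day after compound addition; hits may be either gain or loss of signal compared with DMSO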
Procedure, shortened: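 Endothelial/PBMC primary human co-culture; compound 24 h; fix 10% TCA, stain 0.1% SRB, A560; protein content as cytotoxicity proxy; bidirectional curve fit, DMSO = baseline.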

[10] = molecular target: human CYP2C9, CYP2C9 (gene 1559) (UniProt P11712); test: NVS_ADME_hCYP2C9: NovaScreen (NVS) CYP450-related Enzyme Activity (ADME) Assay for human CYP2C9 (AID 2283108; active means hit-call score of the fitted dose curve at least 0.9, where 1 is the maximum)
Chain of human CYP2C9, CYP2C9 (gene 1559) (P11712 whole entry, looked up): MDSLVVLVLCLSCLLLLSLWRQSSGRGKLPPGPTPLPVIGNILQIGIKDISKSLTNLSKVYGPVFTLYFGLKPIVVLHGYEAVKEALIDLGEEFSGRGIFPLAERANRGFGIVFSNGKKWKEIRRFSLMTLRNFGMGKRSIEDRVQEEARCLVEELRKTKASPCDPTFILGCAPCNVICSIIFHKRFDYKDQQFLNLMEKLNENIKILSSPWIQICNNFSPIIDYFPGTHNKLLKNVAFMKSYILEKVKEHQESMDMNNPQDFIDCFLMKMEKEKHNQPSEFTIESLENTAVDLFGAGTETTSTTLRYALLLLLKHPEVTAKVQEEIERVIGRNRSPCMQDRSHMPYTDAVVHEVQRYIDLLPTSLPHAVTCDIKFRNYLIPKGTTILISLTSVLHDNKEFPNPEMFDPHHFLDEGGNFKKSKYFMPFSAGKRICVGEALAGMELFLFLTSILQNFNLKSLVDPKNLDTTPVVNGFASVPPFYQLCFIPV
Procedure, shortened: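 Cell-free assay of recombinant human CYP2C9 produced in Sf9 cells, with enzyme activity read by fluorescence intensity 0.75 h after compound addition. Loss of signal versus an acetonitrile negative control indicates inhibition. Primary screen used 10 uM in duplicate; actives were retested in concentration series.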

[11] = molecular target: Cytochrome P450 2C19 (Homo sapiens) (UniProt P33261); test: NVS_ADME_hCYP2C19: NovaScreen (NVS) CYP450-related Enzyme Activity (ADME) Assay for human CYP2C19 (AID 2283113; active means hit-call score of the fitted dose curve at least 0.9, where 1 is the maximum;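 further: potency for inhibition seen as loss of fluorescent signal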)
Procedure, shortened: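 Biochemical CYP2C19 inhibition screen: insect-cell recombinant protein plus fluorescent substrate, 1 h, fluorescence intensity. Acetonitrile defined baseline activity. Single 10 uM concentration in duplicate, with concentration-response follow-up for actives.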

[12] = molecular target: human Ephrin type-A Receptor 1 (EphA1), EPHA1 (gene 2041) (UniProt P21709); test: NVS_ENZ_hEphA1: NovaScreen (NVS) Enzymatic Assay for human Ephrin type-A Receptor 1 (EphA1) (AID 2283158; active means hit-call score of the fitted dose curve at least 0.9, where 1 is the maximum;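 further: activity is signal loss versus DMSO meaning EphA1 kinase inhibition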)
Chain of human Ephrin type-A Receptor 1 (EphA1), EPHA1 (gene 2041) (P21709 whole entry, looked up): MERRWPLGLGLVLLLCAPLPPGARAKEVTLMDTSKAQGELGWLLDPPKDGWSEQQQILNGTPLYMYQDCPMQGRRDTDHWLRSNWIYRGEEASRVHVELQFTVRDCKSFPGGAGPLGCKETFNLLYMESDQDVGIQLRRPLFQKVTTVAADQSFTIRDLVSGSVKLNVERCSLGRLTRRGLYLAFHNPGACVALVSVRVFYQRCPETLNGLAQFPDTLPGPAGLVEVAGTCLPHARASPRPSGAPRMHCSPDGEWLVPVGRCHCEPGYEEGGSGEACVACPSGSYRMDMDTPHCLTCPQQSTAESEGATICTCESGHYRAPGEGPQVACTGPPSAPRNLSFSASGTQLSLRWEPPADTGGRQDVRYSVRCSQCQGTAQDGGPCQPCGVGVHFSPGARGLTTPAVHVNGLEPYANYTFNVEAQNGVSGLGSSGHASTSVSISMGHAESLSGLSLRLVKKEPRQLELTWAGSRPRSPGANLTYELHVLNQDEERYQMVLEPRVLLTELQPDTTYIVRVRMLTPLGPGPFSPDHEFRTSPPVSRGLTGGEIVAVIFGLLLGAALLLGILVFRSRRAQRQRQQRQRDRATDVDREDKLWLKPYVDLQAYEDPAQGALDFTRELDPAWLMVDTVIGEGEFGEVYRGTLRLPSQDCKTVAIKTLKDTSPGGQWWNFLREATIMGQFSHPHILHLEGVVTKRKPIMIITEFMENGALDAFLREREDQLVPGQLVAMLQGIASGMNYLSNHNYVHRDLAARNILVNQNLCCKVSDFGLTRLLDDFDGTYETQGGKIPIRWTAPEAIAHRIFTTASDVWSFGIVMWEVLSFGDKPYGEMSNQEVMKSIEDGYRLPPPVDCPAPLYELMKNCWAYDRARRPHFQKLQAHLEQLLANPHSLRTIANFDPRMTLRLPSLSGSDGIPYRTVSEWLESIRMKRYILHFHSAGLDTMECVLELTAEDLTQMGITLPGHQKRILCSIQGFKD
Procedure, shortened: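 Here the EphA1 protein is recombinant and the substrate fluorescent, with electrophoretic separation before fluorescence detection at 1 hour. Signal loss against DMSO defines activity; plate controls included; follow-up concentration series reach 50 uM.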

[13] = molecular target: human Matrix Metalloproteinase-9 (MMP9), MMP9 (gene 4318) (UniProt P14780); test: NVS_ENZ_hMMP9: NovaScreen (NVS) Enzymatic Assay for human Matrix Metalloproteinase-9 (MMP9) (AID 2283190; active means hit-call score of the fitted dose curve at least 0.9, where 1 is the maximum;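 further: cell-free recombinant MMP9 protease activity read by fluorescent substrate signal; active means inhibition seen as loss of fluorescence signal versus DMSO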)
Chain of human Matrix Metalloproteinase-9 (MMP9), MMP9 (gene 4318) (P14780 whole entry, looked up): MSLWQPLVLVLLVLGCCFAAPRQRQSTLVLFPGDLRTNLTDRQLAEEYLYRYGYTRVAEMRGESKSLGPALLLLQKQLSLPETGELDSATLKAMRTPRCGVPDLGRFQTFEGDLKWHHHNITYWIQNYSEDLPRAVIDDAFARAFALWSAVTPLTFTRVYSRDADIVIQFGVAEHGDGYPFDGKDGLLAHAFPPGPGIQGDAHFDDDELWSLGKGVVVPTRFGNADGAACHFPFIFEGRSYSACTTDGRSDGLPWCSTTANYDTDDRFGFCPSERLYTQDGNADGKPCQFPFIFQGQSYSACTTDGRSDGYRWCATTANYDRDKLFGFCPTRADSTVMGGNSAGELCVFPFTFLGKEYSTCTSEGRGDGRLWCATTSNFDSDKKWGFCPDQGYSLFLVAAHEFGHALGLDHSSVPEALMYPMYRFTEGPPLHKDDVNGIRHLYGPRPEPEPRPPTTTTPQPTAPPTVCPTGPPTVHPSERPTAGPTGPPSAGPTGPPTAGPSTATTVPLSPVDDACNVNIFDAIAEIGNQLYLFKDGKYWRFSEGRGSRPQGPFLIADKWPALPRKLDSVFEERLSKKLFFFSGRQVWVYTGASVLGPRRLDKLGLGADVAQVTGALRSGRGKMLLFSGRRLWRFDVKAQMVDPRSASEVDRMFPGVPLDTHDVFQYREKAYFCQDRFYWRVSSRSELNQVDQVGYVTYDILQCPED
Procedure, shortened: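 Screening concentration 25 uM, duplicate wells, then dose series for confirmation. Cell-free enzymatic reaction measured by fluorescence intensity 1 h post-dosing; decreased signal versus DMSO taken as activity.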

Measured: AC50

Chain of E-selectin (Homo sapiens) (P16581 whole entry, looked up): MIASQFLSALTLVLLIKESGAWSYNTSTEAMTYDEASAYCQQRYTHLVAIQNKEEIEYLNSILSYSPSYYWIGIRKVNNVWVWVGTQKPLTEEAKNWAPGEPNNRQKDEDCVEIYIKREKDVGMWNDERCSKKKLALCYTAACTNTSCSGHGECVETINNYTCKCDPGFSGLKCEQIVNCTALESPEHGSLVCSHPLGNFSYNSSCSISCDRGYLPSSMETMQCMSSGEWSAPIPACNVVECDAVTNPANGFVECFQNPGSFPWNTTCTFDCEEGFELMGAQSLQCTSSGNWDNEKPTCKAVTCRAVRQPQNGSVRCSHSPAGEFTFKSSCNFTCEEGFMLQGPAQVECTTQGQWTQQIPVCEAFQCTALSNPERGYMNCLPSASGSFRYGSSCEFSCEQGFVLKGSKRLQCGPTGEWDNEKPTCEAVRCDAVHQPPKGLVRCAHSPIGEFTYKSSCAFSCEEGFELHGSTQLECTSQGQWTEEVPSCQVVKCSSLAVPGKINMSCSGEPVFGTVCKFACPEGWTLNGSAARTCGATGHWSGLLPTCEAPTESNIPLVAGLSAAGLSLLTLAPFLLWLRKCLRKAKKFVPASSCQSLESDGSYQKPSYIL

CCOc1nc(F)cc2nc(S(=O)(=O)Nc3c(Cl)cccc3C(=O)OC)nn12
inactive: [1] | [2] | [3] | [4] | [5] | [6] | [7] | [8] | [9]

O=C1CCCN1CCO
inactive: [1] | [2] | [3] | [4] | [5] | [6] | [7] | [8] | [9]

C=C[Si](OC(C)=O)(OC(C)=O)OC(C)=O
inactive: [1] | [2] | [3] | [4] | [5] | [6] | [7] | [8] | [9]

CO[Si](OC)(OC)c1ccccc1
inactive: [1] | [2] | [3] | [4] | [5] | [6] | [7] | [8] | [9]

C=CCOc1c(Br)cc(Br)cc1Br
inactive: [1] | [2] | [3] | [4] | [5] | [6] | [7] | [8] | [9]

O=c1c2ccccc2oc2ccccc12
inactive: [1] | [2] | [3] | [4] | [5] | [6] | [7] | [8] | [9]

O=C(Cl)c1cc(C(=O)Cl)cc(C(=O)Cl)c1
active: [1] 27.8 µM | [2] 30.3 µM | [3] 31.9 µM | [4] 29.1 µM | [5] 36.6 µM | [6] 12.6 µM | [7] 20 µM | [8] 12.7 µM | [9] 30.7 µM

C/C=C\C/C=C/CCCCCCCCOC(C)=O
inactive: [4] | [7] | [9] | [12]
active: [1] 26.2 µM | [2] 20 µM | [3] 20 µM | [5] 29.5 µM | [6] 24.3 µM | [8] 26.7 µM | [10] 3.9 µM | [11] 0.065 µM | [13] 13.7 µM

c1ccc(-c2ccccn2)nc1
inactive: [1] | [2] | [3] | [4] | [5] | [6] | [7] | [8] | [9]

Nc1ccc(N)c(Cl)c1
inactive: [7]
active: [1] 5.43 µM and 5.78 µM | [2] 26.4 µM and 21.7 µM | [3] 22.9 µM and 18.4 µM | [4] 30.8 µM and 31.3 µM | [5] 19.4 µM and 22.2 µM | [6] 16.4 µM and 15.4 µM | [7] 30.8 µM | [8] 14.8 µM and 12.7 µM | [9] 27.7 µM
